ELG1 repair inh: inhibitors of ELG1-dependent DNA repair in HEK293T cells. hit rate 2.3% among 330,000. HEK293T ELG1-luciferase reporter, luminescence, 16 h; DNA damage induced by 5-fluorouridine. AID 504467. Potency, µM (doses to about 46.1 µM), for the others: at the highest dose activity change, negative = inhibition, usual class: inhibitors; also: % is scaled to controls: 0 for no effect and ±100 for the full control effect; nearly all actives have a fitted effect of over 55% in size
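DMSO vehicle served as the neutral condition. Each well held 2,000 cells given 5-fluorouridine plus compound; after 16 hr at 37 °C/5% CO2, ONE-Glo was added and luciferase measured 30 min later.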
FLuc counter: firefly luciferase modulation, counter-screen for miR-21 project. Potency, µM (top dose mostly 57.5 µM), without a hit: top-dose activity change, negative = inhibition, hits mostly inhibitors. hit rate 6.9% among 360,000. AID 588342. P08659. purified FLuc, Km substrates, luminescence inhibition;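 also: plate controls were vehicle for no effect and reference inhibitor for full effect; nearly all actives have a fitted effect of over 55% in size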
Target sequence (P08659 whole entry, looked up): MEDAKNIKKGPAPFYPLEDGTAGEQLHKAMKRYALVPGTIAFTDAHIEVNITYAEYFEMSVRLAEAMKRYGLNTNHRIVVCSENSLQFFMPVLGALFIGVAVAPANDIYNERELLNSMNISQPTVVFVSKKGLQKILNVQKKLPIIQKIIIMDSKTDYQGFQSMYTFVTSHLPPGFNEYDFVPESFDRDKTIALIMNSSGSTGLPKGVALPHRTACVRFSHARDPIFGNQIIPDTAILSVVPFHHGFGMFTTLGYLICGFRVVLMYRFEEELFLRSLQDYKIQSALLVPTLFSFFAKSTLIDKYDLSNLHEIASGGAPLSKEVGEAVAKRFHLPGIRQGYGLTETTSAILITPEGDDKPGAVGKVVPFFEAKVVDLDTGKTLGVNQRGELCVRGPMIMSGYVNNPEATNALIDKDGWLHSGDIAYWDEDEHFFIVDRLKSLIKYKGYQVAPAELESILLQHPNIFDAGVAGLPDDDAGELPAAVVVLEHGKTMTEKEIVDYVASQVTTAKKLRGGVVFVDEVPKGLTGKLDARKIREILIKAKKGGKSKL
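Biochemical qHTS of compounds, final roughly 60 µM downward over six points, against 10 nM purified firefly luciferase using Km concentrations of substrates (10 uM D-luciferin, 10 uM ATP) in Tris acetate pH 7.5 buffer; luminescence output.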
NPC1 prom act: NPC1 promoter activation | Huh7 NPC1 promoter luciferase reporter, 24 h | Potency, µM (series often up to 9.22 µM), for inactives: top-dose activation, hits mostly activators | hit rate 2.4% among 320,000; also: % of control where 0% means no effect; nearly all actives have a fitted effect of over 60% in size
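Huh7 reporter cells (NPC1 promoter driving luciferase) are dosed with compound for 24 h at 37 °C, 5% CO2; luciferase detection reagent is then added and luminescence measured after 10 min at ambient temperature.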
SMN2 splice up: increases expression of the SMN2 splice variant | hit rate 2.8% among 210,000 | AID 1458 | HEK293 SMN2-luciferase splicing reporter, luminescence, 30-36 h | Potency, µM (doses to about 46.1 µM), inactives show top-dose activity change, positive = activation, most hits filed as activators; also: % of control where 0% means no effect; nearly all actives have a fitted effect of over 55% in size
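HEK293 cells carry an SMN2 minigene-luciferase reporter in which exon 7 inclusion puts luciferase in frame. Cells were seeded at 2000 cells/well, attached for 10-12 hours, then exposed to compounds for 30-36 hours at 37C before ONE-Glo luminescence.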
Rab9 promoter act: activates the Rab9 promoter; Huh7 Rab9 promoter-luciferase reporter, luminescence, 24 h; Potency, µM (doses to about 9.22 µM), without a hit: at the highest dose activation, negative = inhibition, most hits filed as activators; hit rate 2.8% among 320,000; AID 485297; also: % of control where 0% means no effect; nearly all actives have a fitted effect of over 60% in size
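Measured in stably transfected Huh7 cells bearing a Rab9 promoter–luciferase construct: 24 h compound treatment at 37 °C, followed by luminescence detection.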
ELG1 genotoxic: inducers of genotoxicity in HEK293T ELG1-luciferase cells. HEK293T ELG1-luciferase reporter, luminescence, 16 h. Potency, µM (top dose mostly 46 µM), without a hit: at the highest dose activity change, positive = activation, usual class: activators. hit rate 1.3% among 330,000. AID 504466; also: % of control where 0% means no effect; nearly all actives have a fitted effect of over 60% in size
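Reporter readout depends on ELG1 protein level, which increases with genetic stress. After 16 hr compound exposure at 37 °C, luciferase activity was quantified using ONE-Glo.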
The depositor's hits bear a star; ? = inconclusive; · = no result given; [ ] = dose if it differs, or a comment. An excerpt weighted towards active compounds, which were near 9.2% of everything screened. Calls follow the shape of the dose curve; as a rule, active = well fitted curve in the direction sought with a large enough effect; inconclusive = small, poorly fitted or top-dose-only effect, or another doubt; inactive = no such curve, though single readings can be large; an effect the other way counts as inactive or inconclusive. Potency is read from the fitted curve at half-maximal effect.

SMILES | ELG1 repair inh | FLuc counter | NPC1 prom act | SMN2 splice up | Rab9 promoter act | ELG1 genotoxic
Cc1ccc(-c2cc3c(nn2)-c2ccccc2C3=O)cc1 | ? | 0.076µM* | ? | · | ? | ?
COc1ccc(/C=C2\CCC(C3CCCC3)C2=O)cc1Cn1cccn1 (centres undefined) | -21% | ? | -1% | -23% | -4% | 12%
c1ccc(-c2noc(C3CCCCC3)n2)nc1 | ? | 11µM* | ? | 11µM* | 2.8µM* | 6.5µM*
COc1ccc(C(OC(=O)c2ccco2)C(=O)NC(C)(C)C)cc1 (centres undefined) | -1% | 5% | -1% | -8% | -1% | 1%
COc1ccc2c(c1)CCc1c(C(=O)N3CC4(C)CC3CC(C)(C)C4)noc1-2 (centres undefined) | ? | -2% | -2% | -17% | -7% | -7%
COc1ccc(OCCC(=O)N2CCN(C)CC2)cc1 | 1% | -3% | -5% | · | -5% | 2%
CC(CC(=O)N1CCN(c2ccccc2)CC1)S(=O)(=O)c1ccc2c(c1)NC(=O)CO2 (centres undefined) | 10µM* | -2% | 8% | · | -11% | -13%
Cc1nn(-c2ccc(N3CCOCC3)nn2)c(C)c1CCC(=O)Nc1ccc(F)cc1F | · | -12% | · | · | · | ·
COc1ccc(NC(=S)N(CCO)Cc2cc3c(C)cc(C)cc3[nH]c2=O)cc1 | ? | -7% | 2% | · | -4% | -2%
CC(=O)N1CCCN(Cc2cn(-c3ccc(C)cc3)nc2-c2ccc(F)cc2)CC1 | -8% | ? | -6% | · | 1% | 0%
CN(C)/C=N/c1c(C#N)cnn1-c1nc2ccccc2s1 | ? | -8% | 0.11µM* | -10% | 0.13µM* | 13%
O=C(O)c1c(-c2nccc3ccccc23)[nH]c(-c2ccccc2)c1S(=O)(=O)O | · | · | · | -11%[9.22 µM] | · | ·
Nc1c(C(=O)N/N=C/c2cccnc2)oc2nc(-c3ccco3)cc(-c3ccco3)c12 | 2.9µM* | -10% | -1% | · | -5% | -8%
CCN(CC)c1ccc(/C=C(/C#N)C(=O)NC(C)C)o1 | ? | ? | 8% | 25% | 27% | 19%
COc1ccc(CNC(=O)c2ccc3ccccc3n2)cc1OC | 16µM* | -3% | -5% | · | -9% | 7%
COc1ccc(N2CC(C(=O)NCCC3=CCCCC3)CC2=O)c(OC)c1 (centres undefined) | 11% | -2% | -3% | · | -5% | -1%
CCN(CC)S(=O)(=O)c1cccc(-c2nnc(SC(C)C(=O)NCCC3=CCCCC3)o2)c1 (centres undefined) | 23µM* | 3% | -2% | -28% | -5% | -11%
Nc1c(C(=O)CSc2nccn2-c2ccc(Cl)cc2)c(=O)[nH]c(=O)n1C1CC1 | 7% | 3% | -1% | · | -3% | -2%
Oc1ccc(-c2cn3ccccc3n2)cc1 | ? | 5.4µM* | 2.2µM* | · | 2.8µM* | ?
Cc1nc2ccccc2c2nc3ccccc3n12 | -8% | ? | 7% | 4% | 3%[1.84 µM] | ?
O=[N+]([O-])c1cccc(NC(=S)N2CCc3ccccc32)c1 | 13µM* | -12% | 18% | · | 7% | 1%
O=C(Nc1cccc(O)c1)C(=O)Nc1ccccn1 | ? | 1.5µM* | ? | 10µM* | 3.5µM* | ?
COc1ccc(C(=O)NCCn2ccc3ccccc32)c(OC)c1 | ? | 21µM* | ? | 29% | ? | ?
CCN(CC)c1ccc(/C=N/NC(=O)Nc2nonc2N)cc1 | ? | 13µM* | 21% | ? | 19% | 2%
COc1ccccc1Nc1nc(NCCC(C)C)nc(N)c1[N+](=O)[O-] | 21µM* | 6% | -3% | · | -1% | -3%

Source: PubChem (National Center for Advancing Translational Sciences (NCATS))
